The entries come from a sample that favours hits as a whole.
Pf apPOL block = Pf-apPOL DNA polymerase inhibition | Recombinant Pf-apPOL, molecular beacon fluorescence, 1.5 h | AID 1794808 | 210,000 compounds, 0.25% hits | inhibition, % at 10 µM
mHTT-CaM PPI inh = mHTT-calmodulin interaction abrogation; P42858; AlphaScreen His-mHTT/GST-CaM binding, luminescence; inhibition, % at 15 µM; 190,000 compounds, 3.6% hits
A number is an active result; - = inactive; . = no result shown; ! = not confirmed by another sample. Cut-off read from the data, not from the text of the source: active = inhibition above about 50%; inactive = the rest.

SMILES | Pf apPOL block | mHTT-CaM PPI inh
COc1ccccc1Oc1ccc(C(F)(F)F)cc1NC(=O)c1c(O)c2ccccc2[nH]c1=O | - | -
COCCCNC(=O)c1cnn2c(C(F)(F)F)cc(-c3ccccc3)nc12 | - | -
Cc1cc(C)c(S(=O)(=O)N=C2C=C(Br)C(=O)c3ccccc32)cc1C | - | -
C/C=C(\C)CN1CCN(C/C=C/c2ccccc2)CC1 | - | -
COc1cc(/C=C(\C#N)c2nc3ccc(C)cc3[nH]2)cc(OC)c1O | - | 58
S=c1[nH]nc(-c2ccncc2)n1/N=C/C=C/c1ccco1 | . | -
c1ccc(C2C3=C(CCCC3)Nc3ncnn32)cc1 (centres undefined) | 96 | -
CC1=NN(c2cccc(C(=O)O)c2)C(=O)/C1=C/c1ccc(-c2ccc(Br)cc2)o1 | - | 61
Cc1ccc(N=C2C(=O)N(CN3CCOCC3)c3ccccc32)cc1C | - | 58
O=C1OC(c2ccccc2Br)=N/C1=C\c1ccc(I)o1 | - | -
COc1cc(/C=C2\C(=O)NC(=O)N(c3ccc(Cl)cc3)C2=O)cc(Cl)c1O | - | -
COc1ccc(CNC(=O)C2CC(=O)N(CCc3c[nH]c4ccc(Cl)cc34)C2)cc1 (centres undefined) | - | 74
Nc1cc(C2CCN(S(=O)(=O)c3cccc(Br)c3)CC2)no1 | - | -
CCNC(=O)c1csc(COc2ccc(Cl)c(C)c2)n1 | - | -
CCCC1=NN(c2ccccc2)C(=O)/C1=C/c1cc(OC)c(OC)cc1Cl | - | -
Cc1cc(C)nc(Nc2ncc(O)n2-c2ccc(Cl)cc2)n1 | 52 | -
Cc1cc(C(=O)N2CCN(C)CC2)nn1CC(=O)NCCC1=CCCCC1 | - | -
CC(=O)N1CCCC(c2ccnc(Nc3ccc(F)cc3)n2)C1 (centres undefined) | - | -
O=C(CSc1nc2scc(-c3ccccc3)c2c(=O)[nH]1)c1ccccc1 | - | -
O=C1[C@H](Cc2ccccc2)NCCCC[C@H](c2ccco2)N1Cc1ccccc1 | - | 93
COc1cc(C(CCN2CCCCC2)c2c(OC)cc(OC)c3c2OC(=O)CC3c2ccc(N(C)C)cc2)cc(OC)c1OC (centres undefined) | - | 78
COc1ccc(-c2noc(Cn3ccnc3C)n2)cc1 | - | -
CCC(C(=O)Nc1ccccn1)c1ccccc1 (centres undefined) | - | -
CC(C)CCNC(=O)CCC(=O)N1CC2CCCN2c2ccccc21 (centres undefined) | - | -
CCCN1CCC(=O)N([C@H](CSc2ccccc2)c2ccccc2)CC1 | - | -
SMILES | Pf apPOL block | mHTT-CaM PPI inh
O=C(O)c1ccnc(-c2cc(C(=O)O)ccn2)c1 | - | .
Cc1cc(NC(=O)c2ccccc2Cl)nc(C)n1 | - | -
CCCn1nc(-c2nc(-c3ccc(Cl)cc3)no2)ccc1=O | - | -
COc1cc(-n2c(C)nc3cc(C(=O)NC4CCCC(C)C4C)ccc32)cc(OC)c1OC (centres undefined) | - | -
O=C(NCC(O)c1ccc2c(c1)CCO2)C12CC3CC(CC(C3)C1)C2 (centres undefined) | - | -
COc1ccc(C2CC(=O)Oc3c(C(CCN4CCN(c5ccccc5)CC4)c4ccc(N(C)C)cc4)c(OC)cc(OC)c32)cc1 (centres undefined) | - | 73
Cc1ccc(-c2ccccc2N)o1 | - | -
O=C(CCc1cn(Cc2ccccc2)c2ccccc12)NCc1ccc2c(c1)OCO2 | - | -
Cc1ccc(-c2csc(NC(=O)c3ccc(Br)s3)n2)o1 | - | -
COc1cc(/C=C2\C(=O)NN(c3ccc(I)cc3)C2=O)cc(OC)c1O | - | 61.0
Cc1ccc(/C=C2/C(=N)N3C(SCC(C)C)=NSC3=NC2=O)o1 | - | -
Cc1ccc(Cl)cc1NC(=O)N1CCC2(CC1)Nc1cc(F)ccc1-n1cccc12 | - | -
COc1ccc(/C=C/c2ccccc2)cc1[C@H]1[C@@H]2C=CCC[C@@]2(C)C(=O)N1Cc1ccccc1 | - | -
O=C(c1nn2c(c1Cl)NC(c1cccs1)CC2C(F)(F)F)N1CCc2ccccc2C1 (centres undefined) | - | 100
CCN1c2cc(C)ccc2-n2cccc2C12CCN(C(=O)NCc1ccco1)CC2 | - | 84
O=C(NCc1ccc2c(c1)OCO2)C1c2ccccc2Oc2ccccc21 | - | -
N#CC1=C(N)OC2=C(CC/C2=C\c2ccc(F)cc2)C1c1ccc(F)cc1 (centres undefined) | - | 77
CC(=O)NS(=O)(=O)c1ccc(NC(=O)c2ccccc2Br)cc1 | - | -
O=C1C(=Cc2ccc3c(c2)OCO3)CCCc2ccccc21 | - | .
Cc1c(Cl)cccc1NC(=O)CSc1nc2[nH]ncc2c(=O)n1-c1cccc(Cl)c1 | - | -
O=C(Nc1nc(-c2ccccn2)cs1)c1ccc(S(=O)(=O)N2CCCCC2)cc1 | - | 100
COc1ccc(/C=C2/SC(c3ccccc3)=NC2=O)cc1 | - | -
O=[N+]([O-])c1ccc(C2Nc3ccc(Cl)cc3C(c3ccccc3)O2)cc1 (centres undefined) | - | 82.0
COc1cc(CN2CCN(c3cccc(C)c3C)CC2)cc(OC)c1OC | - | -
Cc1ccc(CN(C)CCN(C)C)c(C)c1 | - | -
SMILES | Pf apPOL block | mHTT-CaM PPI inh
Cc1c(Nc2ncnc3c2cnn3-c2ccc(Cl)cc2)c(=O)n(-c2ccccc2)n1C | - | -
Cc1c(C(=O)NC2CCCC(C)C2C)oc2ccc(S(=O)(=O)N3CCOCC3)cc12 (centres undefined) | - | -
Oc1ccc2ccccc2c1N=Nc1ccccn1 | - | .
NC(=O)c1cccc(S(=O)(=O)N2CCOCC2)c1 | - | -
O=C1/C(=C/c2ccc([N+](=O)[O-])cc2)C=C(c2ccccc2)N1c1ccccc1O | - | -
COc1ccc(C(=O)COc2ccc3c(=O)c(-c4ccccc4OC)c(C)oc3c2)cc1 | - | -
CCOCC(=O)NC1CCCC(O)C1 (centres undefined) | - | -
Cc1ccnc(Nc2nc(-c3c(C)nc4ccccn34)cs2)c1 | - | 62.0
O=c1ccc(S(=O)(=O)N2CCOCC2)cn1Cc1cccc(Cl)c1 | - | -
Cc1c(CC(Cl)(Cl)Cl)c2c(n1-c1ccccc1[N+](=O)[O-])CCCC2=O | - | -
COc1cc(C(CC(=O)N2CCCC2)c2c(OC)cc(OC)c3ccc(=O)oc23)cc(OC)c1OC (centres undefined) | - | -
Cc1cccc(C)c1NC(=O)c1ccco1 | - | -
Cn1nc(-c2nc(-c3cccc(F)c3)no2)c2c1CCN(C(=O)c1cccc(F)c1)C2 | - | -
COc1cc(C=C2C(=O)c3ccccc3C2=O)ccc1OCc1ccc(C(=O)O)cc1 | - | -
O=C(CN1CCN(Cc2ccccc2)CC1)N1CCCc2c1c(=O)oc1ccc(O)cc21 | - | 57
Cc1ccccc1NC(=O)CN1C(=O)CC(c2ccccc2)=Nc2cccnc21 | - | -
Cc1cc(C)c2c(c1)C1C=CCC1C(c1ccc(C(=O)O)cc1)N2 (centres undefined) | - | 74
COc1ccc(OCC(=O)N2CCCC2c2nc(-c3cccc(C)c3)no2)cc1 (centres undefined) | - | -
Cc1cc(NC(=O)c2ccc(S(=O)(=O)N(C)C)cc2)n(-c2nc3ccccc3s2)n1 | - | -
Cc1nn(CCCC(=O)NC2CCCCC2)c(C)c1[N+](=O)[O-] | - | -
CCOc1ccc(CNc2ccc3c(c2)ncn3C(C)(C)C)cc1 | - | -
COc1ccc(C(=O)Nc2nnc(C3CC(=O)N(c4ccc(SC)cc4)C3)o2)cc1 (centres undefined) | - | -
CC(Nc1cc(N2CCN(C(=O)c3cccs3)CC2)ccc1[N+](=O)[O-])c1ccccc1 (centres undefined) | - | -
CCOc1cc(C=C2C(=O)c3ccccc3C2=O)cc(Br)c1O | - | 66
Oc1ccc(Cl)cc1C1=NNC(c2ccc3c(c2)OCCO3)C1 (centres undefined) | - | 63
SMILES | Pf apPOL block | mHTT-CaM PPI inh
COc1cccc(C2N(c3ccccn3)C(=O)C3CCCN32)c1OC (centres undefined) | - | -
Cn1cc(CC(=O)NCc2cccc(F)c2)c2cccnc21 | - | -
COc1ccccc1Nc1ncc(-c2cccs2)s1 | - | -
CC1(C)C(C=C(Cl)Cl)C1C(=O)Nc1ccccc1Cl (centres undefined) | - | -
COc1ccc(Br)cc1CNc1ccc2c(c1)OCO2 | - | 98
COc1cc(/C=C2\CCC/C(=C\c3cc(OC)c(OC)c(OC)c3)C2=O)cc(OC)c1OC | - | -

Compound activity (PubChem)
